# Legend:
# Conditions in all cases: concentration: 1 μM, replicates: in singlicate; n = 1
# RIOK1 = system: RIOK1
# RIOK2 = system: RIOK2
# RIOK3 = system: RIOK3
# RIPK1 = system: RIPK1
# RIPK2 = system: RIPK2
# RIPK4 = system: RIPK4
# RIPK5 = system: RIPK5
# ROCK1 = system: ROCK1
# ROCK2 = system: ROCK2
# ROS1 = system: ROS1
# [1] = system: RPS6KA4(Kin.Dom.1-N-terminal)
# [2] = system: RPS6KA4(Kin.Dom.2-C-terminal)
# [3] = system: RPS6KA5(Kin.Dom.1-N-terminal)
# [4] = system: RPS6KA5(Kin.Dom.2-C-terminal)
# [5] = system: T1, RSK1(Kin.Dom.1-N-terminal)
# T1 construct: gene RPS6KA1
# [6] = system: T2, RSK1(Kin.Dom.2-C-terminal)
# T2 construct: gene RPS6KA1
# [7] = system: T3, RSK2(Kin.Dom.1-N-terminal)
# T3 construct: gene RPS6KA3
# [8] = system: T4, RSK2(Kin.Dom.2-C-terminal)
# T4 construct: gene RPS6KA3
# [9] = system: T5, RSK3(Kin.Dom.1-N-terminal)
# T5 construct: gene RPS6KA2
# [10] = system: T6, RSK3(Kin.Dom.2-C-terminal)
# T6 construct: gene RPS6KA2
# 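Also: KINOMEscan kinase panel screen.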
SMILES,%Inh (RIOK1) [%],%Inh (RIOK2) [%],%Inh (RIOK3) [%],%Inh (RIPK1) [%],%Inh (RIPK2) [%],%Inh (RIPK4) [%],%Inh (RIPK5) [%],%Inh (ROCK1) [%],%Inh (ROCK2) [%],%Inh (ROS1) [%],%Inh [1] [%],%Inh [2] [%],%Inh [3] [%],%Inh [4] [%],%Inh [5] [%],%Inh [6] [%],%Inh [7] [%],%Inh [8] [%],%Inh [9] [%],%Inh [10] [%]
Cc1ccc(O)cc1Nc1ccnc2cc(-c3ccc(CN4CCCCC4)o3)ccc12 [GW557777],16,0,21,12,91,4,12,0,0,11,0,9,0,10,0,90.7,0,40,1,29
COc1cc(Nc2ccnc3cc(-c4ccncc4)ccc23)cc(OC)c1OC.Cl [GW494610],39,11,0,0,83,0,0,31,14,16,8,0,22,0,0,0,5,20,1,0
N#Cc1cnc2cc(-c3cnc(CNCCN4CCOCC4)s3)ccc2c1Nc1ccc(Oc2ccccc2)cc1 [GW664114],15,0,29,0,26,21,81,0,2,0,41,0,76,28,91.7,32,79,1,78,16
COC(=O)Nc1nc2ccc(Oc3ccc(NC(=O)Nc4cc(C(F)(F)F)ccc4F)cc3)cc2[nH]1.Cl [GW654607],2,0,21,74,81,18,0,43,16,6,15,0,0,0,0,13,0,35,12,0
Fc1cc(Cl)ccc1Nc1ccnc2cc(-c3ccc(CN4CCSCC4)o3)ccc12 [GW560106],9,0,0,0,94.7,0,0,29,32,20,18,0,23,0,0,25,0,48,0,6
Cc1ccc(NC(=O)c2ccc(Cl)c(Cl)c2)cc1-c1ccc(C(=O)Nc2ccncc2)cc1 [GSK1398460],50,0,53,23,11,6,4,0,0,20,25,0,15,0,24,2,0,22,7,9
CC(C)c1nc(-c2ccc(F)c(NS(=O)(=O)c3c(F)cccc3F)c2)c(-c2ccnc(Nc3ccc(N4CCOCC4)nc3)n2)s1 [GSK1804250],30,13,84,0,97.6,0,19,12,2,17,6,0,15,3,25,9,22,27,24,6
